Results filed as inconclusive are left out. Activity calls are given as the source filed them.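 Rule for the calls, unless noted: active = inhibition above the screen-wide mean plus 3 SD, about 51%; inactive = the rest.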
What was measured:
[1] = rapamycin-like changes in RPL19A-GFP expression – cell-based, S. cerevisiae, multiplex flow cytometry, primary screen (AID 1862; in the data active = percent of DMSO control GFP below about 86%;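 note: lower values mimic rapamycin by blocking the RPL19A rise seen in DMSO cells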); details: S. cerevisiae RPL19A-GFP strain, flow cytometry fluorescence, 3 h; at 10 µM; stronger effect = lower value
[2] = TOR pathway GLN3 branch reporter MEP2-GFP changes – S. cerevisiae, multiplex flow cytometry, primary screen (AID 1867;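 active = GFP response, as percent of the DMSO control, above the screen-wide mean plus 3 SD, about 139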;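 note: median GFP channel fluorescence of barcode-gated MEP2-GFP cells measured by flow cytometry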); details: S. cerevisiae MEP2-GFP strain, 3 h, at 10 µM, stronger effect = higher value, 100% means same as DMSO wells
[3] = TOR pathway RTG branch CIT2 reporter changes – S. cerevisiae, GFP fusion, multiplex flow cytometry, primary screen (AID 1870;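 active = percent response above a set limit, the screen-wide mean plus 3 SD, cut at about 130% in these data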;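 note: barcoded CIT2-GFP strain pooled with four other GFP strains with rapamycin as positive control; median GFP fluorescence per well over plate mean of DMSO wells so 100% = DMSO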); details: S. cerevisiae CIT2-GFP expression, 3 h, at 10 µM, stronger effect = higher value
[4] = TOR pathway LAP4-GFP level changes – S. cerevisiae, multiplex flow cytometry, primary screen (AID 1873;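 active = GFP signal, as percent of the solvent control, above the screen mean plus 3 SD, about 149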); details: S. cerevisiae LAP4-GFP expression, 3 h, at 10 µM, stronger effect = higher value
[5] = yeast AGP1-GFP level changes, GLN3 branch – cell-based, multiplex flow cytometry, S. cerevisiae, primary screen (AID 1887;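 active = GFP signal above the screen-wide mean plus 3 SD, that is over about 124.5% of the solvent control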;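 note: AGP1-GFP fusion strain of S. cerevisiae within a five-strain barcoded multiplex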); details: 3 h, at 10 µM, stronger effect = higher value
[6] = reduced mouse 2C T cell binding to pMHC/ICAM-1 vesicles – MLPCN validation set, flow cytometry, LFA-1/ICAM-1 modulator project, pilot screen (AID 2523;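 active = response below a set limit, under 55% cells CD8-positive and vesicle-bound, and CD8 cells' 90th-percentile brightness under 279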;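 for vesicle binding response: mean PE anti-B7-1 fluorescence of CD8+ cells relative to row control; 100% = QL9-loaded vesicles with DMSO vehicle in the same plate row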); details: 2C mouse CD8+ T cells, at 7 µM, stronger effect = lower value; double positive events: measured here: CD8+/vesicle+ event percentage
[7] = biological target: Integrin beta-1 (Homo sapiens) + Integrin alpha-4 (Homo sapiens) (UniProt P13612+P05556); assay: alpha4beta1 integrin LIBS antibody binding reduction – U937 cells, HUTS-21 mAb, flow cytometry, validation set, VLA-4 allosteric modulator project, pilot screen (AID 2674;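 active = inhibition above 50%, about 3 SD of the validation set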;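 note: antibody binding induced by the VLA-4 ligand LDV present at three times its Kd; 0% = LDV ligand with antibody and no compound and 100% = antibody without LDV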); details: HUTS-21 LIBS mAb binding, at 6.7 µM, stronger effect = higher value, binding induced by LDV ligand
[8] = calorie-restriction mimetic ROS inhibitors, yeast – validation compound set, pilot screen (AID 2706;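 active = superoxide response below 65% of plate, a cut near 3 SD across the whole screen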;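 note: yeast exposed to compound for one week at 30 degrees C before staining; 100% = mean of all compound wells on the same plate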); details: S. cerevisiae aging, superoxide DHE fluorescence; at 10 µM; stronger effect = lower value
[9] = biological target: Beta-adrenergic receptor kinase 1 (Homo sapiens) (UniProt P25098); assay: GRK2 binders displacing RNA aptamer, biochemical, validation, human GRK2, bead flow cytometry (AID 488806;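 active = aptamer binding inhibition above 30%, about 3 SD of noise from non-fluorescent compounds; inactive = inhibition at or below 30%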); details: bead-bound GRK2, FAM-aptamer displacement, at 10 µM, stronger effect = higher value
[10] = biological target: Beta-2 adrenergic receptor (Homo sapiens) (UniProt P07550); assay: agonist-induced loss of surface beta2AR – cell-based, FAP fluorogen, flow cytometry, validation set, pilot screen (AID 504459;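 active = percent response above 42, roughly 3 SD of non-fluorescent test compounds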;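 note: agonist-driven loss of surface beta2AR via internalization measured by FAP dye flow cytometry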); details: Am2.2-beta2AR cells, at 10 µM, stronger effect = higher value
[11] = biological target: AP-2 complex subunit beta (Homo sapiens) (UniProt P63010); assay: beta-arrestin/AP2 interaction blockers – biochemical, validation set, GST-AP2 beads, flow cytometry, pilot screen (AID 504541;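 active = inhibition above 54%, about 3 SD of non-fluorescent compounds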;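 note: AP2 carries R879A mutation and is captured from E. coli lysate; bead-bound FITC arrestin peptide fluorescence measuring arrestin peptide binding to AP2; 0% = DMSO wells and 100% = excess unlabeled arrestin peptide control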); details: FITC arrestin peptide, at 10 µM, stronger effect = higher value, AP2 beta2 appendage fragment, R879A mutant
[12] = cytosolic pH regulators acting via V-ATPase – S. cerevisiae, pHLuorin, HTS validation (AID 504600; in the data active = response above about 15%;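 note: plate controls were DMSO for no effect and reference compound for full effect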); details: V-ATPase proton transport, at 10 µM, stronger effect = higher value
[13] = test system: anti-desmoglein-3 scFv antibody binding to human DSG3; assay: blockers of pathogenic pemphigus antibody–desmoglein-3 binding – biochemical, validation compound set, bead-based, flow cytometry, pilot screen (AID 588368;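 active = binding below the plate cutoff, the plate median minus 3 SD, with a reading above zero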;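 note: signal is the median channel fluorescence of bead-bound GFP antibody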); details: Protein G beads, DSG3-Fc, scFv-GFP binding, at 10 µM, stronger effect = lower value
[14] = Nile Red efflux blockade in pump-expressing yeast – validation compound set, multiplex, phenotypic, pilot screen (AID 588506;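 active = efflux inhibition above 0.42, the validation set average plus 4 SD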;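 note: Nile Red retained in cells so higher fluorescence means more efflux inhibition; 0 = negative control wells and 1 = enniatin B 25 µM full block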); details: S. cerevisiae pump-expressing triplex, Nile Red efflux flow cytometry; at 10 µM; stronger effect = higher value; the pumps come from Candida albicans
[15] = biological target: ATP-binding cassette sub-family B member 6 (Homo sapiens) (UniProt Q9NP58); assay: blockers of ABCB6-driven porphyrin uptake – K562-ABCB6 cells, flow cytometry, validation set, pilot screen (AID 588550); details: K562-ABCB6 porphyrin accumulation, 1 h, at 10 µM, stronger effect = higher value;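 note: 0% = DMSO wells and 100% = benzethonium chloride 70 µM positive control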
[16] = AML differentiation inducers, ER-HoxA9 marrow cells – cell-based, GFP/MAC1 double positive, flow cytometry, validation set, primary screen (AID 588685;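 active = differentiation response of at least 50%, scaled between solvent and reference control, from cells with both markers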;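 note: compound exposure lasts four days before antibody staining and flow analysis; 0% = DMSO wells and 100% = 5 µM fulvestrant positive control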); details: stronger effect = higher value, normalized: vehicle 0, fulvestrant 100

Sequence of AP-2 complex subunit beta (Homo sapiens) (P63010 whole entry, looked up, the tested form may be a part, one chain of several): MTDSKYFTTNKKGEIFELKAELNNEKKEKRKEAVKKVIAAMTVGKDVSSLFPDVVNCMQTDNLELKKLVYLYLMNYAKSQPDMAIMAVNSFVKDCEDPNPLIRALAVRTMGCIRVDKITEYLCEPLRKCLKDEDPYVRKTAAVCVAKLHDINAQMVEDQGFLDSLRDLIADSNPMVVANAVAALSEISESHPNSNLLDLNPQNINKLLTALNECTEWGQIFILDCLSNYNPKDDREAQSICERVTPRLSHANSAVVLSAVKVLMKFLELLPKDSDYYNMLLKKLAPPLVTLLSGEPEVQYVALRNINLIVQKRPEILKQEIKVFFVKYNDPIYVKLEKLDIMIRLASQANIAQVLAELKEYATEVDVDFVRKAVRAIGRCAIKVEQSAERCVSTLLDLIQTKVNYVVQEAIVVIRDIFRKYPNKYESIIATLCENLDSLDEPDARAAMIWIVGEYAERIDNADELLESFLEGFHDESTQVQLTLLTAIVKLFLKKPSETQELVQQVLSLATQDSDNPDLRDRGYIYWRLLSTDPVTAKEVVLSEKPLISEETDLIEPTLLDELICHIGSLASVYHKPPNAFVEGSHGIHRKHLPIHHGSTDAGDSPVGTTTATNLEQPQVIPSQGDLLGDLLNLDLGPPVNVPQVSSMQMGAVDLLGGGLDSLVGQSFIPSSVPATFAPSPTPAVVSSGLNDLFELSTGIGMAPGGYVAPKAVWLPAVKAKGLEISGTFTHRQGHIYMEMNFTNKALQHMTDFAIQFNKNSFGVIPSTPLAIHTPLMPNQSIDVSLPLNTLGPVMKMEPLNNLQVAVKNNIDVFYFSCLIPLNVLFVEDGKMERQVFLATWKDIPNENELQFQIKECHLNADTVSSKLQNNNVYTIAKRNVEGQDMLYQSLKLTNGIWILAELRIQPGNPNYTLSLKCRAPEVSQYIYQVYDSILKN
Sequence of Beta-adrenergic receptor kinase 1 (Homo sapiens) (P25098 whole entry, looked up): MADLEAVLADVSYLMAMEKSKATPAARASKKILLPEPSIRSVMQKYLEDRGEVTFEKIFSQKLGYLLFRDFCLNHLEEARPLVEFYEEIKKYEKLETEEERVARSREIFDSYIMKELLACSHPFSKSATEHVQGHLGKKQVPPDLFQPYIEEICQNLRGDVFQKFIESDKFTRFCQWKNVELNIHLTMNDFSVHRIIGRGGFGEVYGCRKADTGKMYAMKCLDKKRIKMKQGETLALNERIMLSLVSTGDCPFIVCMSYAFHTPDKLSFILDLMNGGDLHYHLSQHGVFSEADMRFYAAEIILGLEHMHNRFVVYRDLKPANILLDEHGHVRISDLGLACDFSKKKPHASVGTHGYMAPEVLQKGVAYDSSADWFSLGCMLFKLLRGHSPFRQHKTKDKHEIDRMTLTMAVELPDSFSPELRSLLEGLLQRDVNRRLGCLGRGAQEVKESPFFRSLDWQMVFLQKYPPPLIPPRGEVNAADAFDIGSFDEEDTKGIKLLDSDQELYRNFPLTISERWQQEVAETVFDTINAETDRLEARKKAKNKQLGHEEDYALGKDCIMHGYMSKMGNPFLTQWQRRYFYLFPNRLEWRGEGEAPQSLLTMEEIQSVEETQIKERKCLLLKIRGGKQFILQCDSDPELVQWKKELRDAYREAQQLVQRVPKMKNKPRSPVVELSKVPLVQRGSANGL
Sequence of Integrin beta-1 (Homo sapiens) + Integrin alpha-4 (Homo sapiens) (P05556 whole entry, looked up): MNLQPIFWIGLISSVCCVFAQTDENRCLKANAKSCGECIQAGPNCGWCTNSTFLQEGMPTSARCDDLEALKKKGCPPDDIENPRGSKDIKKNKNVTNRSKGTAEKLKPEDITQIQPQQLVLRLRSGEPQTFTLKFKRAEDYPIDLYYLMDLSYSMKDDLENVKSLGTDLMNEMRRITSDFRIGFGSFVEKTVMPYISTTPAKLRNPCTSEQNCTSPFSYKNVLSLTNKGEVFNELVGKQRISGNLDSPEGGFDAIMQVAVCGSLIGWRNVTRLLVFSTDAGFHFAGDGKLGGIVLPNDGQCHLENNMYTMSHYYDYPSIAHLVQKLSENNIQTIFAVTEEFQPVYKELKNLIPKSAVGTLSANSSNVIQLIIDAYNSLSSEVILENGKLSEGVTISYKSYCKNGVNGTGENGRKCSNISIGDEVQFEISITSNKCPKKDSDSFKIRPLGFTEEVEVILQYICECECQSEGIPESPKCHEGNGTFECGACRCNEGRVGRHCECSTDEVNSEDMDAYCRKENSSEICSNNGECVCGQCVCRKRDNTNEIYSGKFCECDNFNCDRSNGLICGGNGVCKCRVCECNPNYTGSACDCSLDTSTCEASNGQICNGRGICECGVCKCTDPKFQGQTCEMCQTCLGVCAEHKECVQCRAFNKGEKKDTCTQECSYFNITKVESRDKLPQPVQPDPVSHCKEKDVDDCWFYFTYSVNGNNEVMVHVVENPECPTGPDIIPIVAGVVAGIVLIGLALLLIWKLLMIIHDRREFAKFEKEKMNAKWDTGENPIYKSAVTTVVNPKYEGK
Sequence of Integrin beta-1 (Homo sapiens) + Integrin alpha-4 (Homo sapiens) (P13612 whole entry, looked up): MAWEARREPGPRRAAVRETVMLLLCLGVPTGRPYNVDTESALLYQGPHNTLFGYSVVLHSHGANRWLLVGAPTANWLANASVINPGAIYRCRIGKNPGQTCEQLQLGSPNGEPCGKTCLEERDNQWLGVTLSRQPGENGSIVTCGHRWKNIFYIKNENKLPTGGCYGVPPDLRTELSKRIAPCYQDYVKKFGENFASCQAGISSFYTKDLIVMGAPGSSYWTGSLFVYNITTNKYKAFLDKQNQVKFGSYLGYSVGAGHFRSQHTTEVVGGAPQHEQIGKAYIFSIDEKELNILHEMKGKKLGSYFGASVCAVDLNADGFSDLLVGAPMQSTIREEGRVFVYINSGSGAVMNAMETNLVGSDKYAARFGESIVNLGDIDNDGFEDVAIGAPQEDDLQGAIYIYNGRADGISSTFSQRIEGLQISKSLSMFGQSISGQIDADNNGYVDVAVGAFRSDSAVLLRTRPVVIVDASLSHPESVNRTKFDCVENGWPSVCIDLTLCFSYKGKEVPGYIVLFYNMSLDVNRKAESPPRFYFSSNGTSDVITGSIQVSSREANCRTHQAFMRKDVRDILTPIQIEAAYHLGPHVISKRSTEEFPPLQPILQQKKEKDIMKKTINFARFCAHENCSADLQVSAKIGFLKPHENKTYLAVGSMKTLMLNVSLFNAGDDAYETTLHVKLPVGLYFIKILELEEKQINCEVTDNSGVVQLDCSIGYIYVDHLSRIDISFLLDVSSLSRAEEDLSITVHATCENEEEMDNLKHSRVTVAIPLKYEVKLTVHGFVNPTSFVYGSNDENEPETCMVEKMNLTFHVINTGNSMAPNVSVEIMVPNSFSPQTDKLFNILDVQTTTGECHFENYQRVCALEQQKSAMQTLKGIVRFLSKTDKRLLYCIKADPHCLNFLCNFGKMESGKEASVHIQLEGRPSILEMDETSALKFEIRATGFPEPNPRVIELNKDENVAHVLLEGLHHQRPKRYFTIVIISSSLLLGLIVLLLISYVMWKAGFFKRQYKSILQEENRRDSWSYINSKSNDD
Sequence of Beta-2 adrenergic receptor (Homo sapiens) (P07550 whole entry, looked up): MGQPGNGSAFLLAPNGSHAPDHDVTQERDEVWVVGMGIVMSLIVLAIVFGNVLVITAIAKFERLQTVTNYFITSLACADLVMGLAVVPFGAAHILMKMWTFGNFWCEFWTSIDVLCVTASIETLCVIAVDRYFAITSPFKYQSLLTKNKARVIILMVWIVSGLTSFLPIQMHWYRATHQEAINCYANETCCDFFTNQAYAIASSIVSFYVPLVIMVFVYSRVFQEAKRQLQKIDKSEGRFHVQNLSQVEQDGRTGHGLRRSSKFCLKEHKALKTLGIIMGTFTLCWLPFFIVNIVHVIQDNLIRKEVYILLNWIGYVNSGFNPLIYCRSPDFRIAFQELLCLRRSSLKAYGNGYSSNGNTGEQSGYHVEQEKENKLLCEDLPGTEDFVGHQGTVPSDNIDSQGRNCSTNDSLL
Sequence of ATP-binding cassette sub-family B member 6 (Homo sapiens) (Q9NP58 whole entry, looked up): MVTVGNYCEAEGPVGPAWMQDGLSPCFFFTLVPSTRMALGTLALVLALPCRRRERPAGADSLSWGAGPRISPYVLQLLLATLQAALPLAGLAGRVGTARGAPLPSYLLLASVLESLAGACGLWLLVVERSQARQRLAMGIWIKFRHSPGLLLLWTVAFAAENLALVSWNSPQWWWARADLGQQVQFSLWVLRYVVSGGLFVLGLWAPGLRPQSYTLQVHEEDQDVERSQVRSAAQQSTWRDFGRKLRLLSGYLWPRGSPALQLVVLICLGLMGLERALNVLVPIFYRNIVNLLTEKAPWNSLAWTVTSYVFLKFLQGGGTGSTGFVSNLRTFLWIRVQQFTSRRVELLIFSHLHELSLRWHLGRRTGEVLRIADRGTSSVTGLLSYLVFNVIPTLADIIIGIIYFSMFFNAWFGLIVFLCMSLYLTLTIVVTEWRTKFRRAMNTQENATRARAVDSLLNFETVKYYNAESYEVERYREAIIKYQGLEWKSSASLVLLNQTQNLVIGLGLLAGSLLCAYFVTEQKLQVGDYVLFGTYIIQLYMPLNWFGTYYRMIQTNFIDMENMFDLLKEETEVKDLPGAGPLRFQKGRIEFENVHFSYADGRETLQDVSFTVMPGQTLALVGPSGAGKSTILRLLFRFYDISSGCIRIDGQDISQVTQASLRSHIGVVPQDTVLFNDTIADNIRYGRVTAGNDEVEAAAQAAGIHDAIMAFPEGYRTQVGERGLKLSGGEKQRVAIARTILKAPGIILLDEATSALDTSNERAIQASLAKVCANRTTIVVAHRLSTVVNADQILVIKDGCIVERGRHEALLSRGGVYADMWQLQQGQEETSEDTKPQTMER

SMILES | percent of DMSO control GFP [1] | GFP response vs DMSO [2] | percent response of DMSO control [3] | GFP response vs DMSO [4] | GFP response, % of DMSO [5] | double positive events [6] [%] | vesicle binding response [6] | inhibition [7] | superoxide response (% of plate) [8] | aptamer binding inhibition [9] | response [10] | inhibition [11] | response [12] | binding (% of control) [13] | efflux inhibition (fraction of control) [14] | inhibition [15] | differentiation response [16]
NNC(=O)c1cc(O)c(O)c(O)c1 | 105% (inactive) | 88.8% (inactive) | 114% (inactive) | 96% (inactive) | 106% (inactive) | 59 | 149% (inactive) | -1.49% (inactive) | 93.7% (inactive) | 4% (inactive) | -4.68% (inactive) | 12% (inactive) | 1.02% (inactive) | 91.2% (inactive) | -0.1 (inactive) | 5% (inactive) | -2.69% (inactive)
CC(=O)Oc1cc2oc(=O)cc(C)c2cc1OC(C)=O | 101% (inactive) | 102% (inactive) | 99.6% (inactive) | 73.5% (inactive) | 86% (inactive) | 60 | 207% (inactive) | -5.89% (inactive) | 102% (inactive) | 10% (inactive) | -3.64% (inactive) | 3.54% (inactive) | 1.09% (inactive) | 101% (inactive) | 0.08 (inactive) | 7% (inactive) | -15.2% (inactive)
COc1cc2c(cc1OC)C(=S)NC(C)(C)C2 | 102% (inactive) | 106% (inactive) | 100% (inactive) | 95.3% (inactive) | 102% (inactive) | 60.1 | 1280% (inactive) | -11.9% (inactive) | 110% (inactive) | 0% (inactive) | 0.62% (inactive) | 22% (inactive) | -4.8% (inactive) | 101% (inactive) | 0.08 (inactive) | -13% (inactive) | 6.11% (inactive)
COc1cc2c3c(c1)C(C)CC(C)(C)N3C(=O)C2=O (stereo not given) | 92.4% (inactive) | 122% (inactive) | 110% (inactive) | 79.2% (inactive) | 94.7% (inactive) | 58.1 | 199% (inactive) | 15.2% (inactive) | 99% (inactive) | 89% (active) | 2.87% (inactive) | 0.2% (inactive) | 1.61% (inactive) | 105% (inactive) | 0.37 (inactive) | 12% (inactive) | 1.64% (inactive)
C=CCC1(O)C(=O)N2C(=C1C(=O)N1CCOCC1)c1ccccc1CC2(C)C (stereo not given) | 99.4% (inactive) | 108% (inactive) | 101% (inactive) | 95.3% (inactive) | 99.9% (inactive) | 55.4 | 38.1% (inactive) | -2.53% (inactive) | 111% (inactive) | 1% (inactive) | -4.96% (inactive) | 23.5% (inactive) | -6.09% (inactive) | 95.5% (inactive) | 0.24 (inactive) | -7% (inactive) | 0.24% (inactive)

Reference: PubChem BioAssay
